Laboratory results: PubChem BioAssay (EPA / NIEHS)
Records with an inconclusive call do not appear. Activity calls are given as the source filed them. How the source made its calls: active means hit-call score of the fitted dose curve at least 0.9, where 1 is the maximum; inconclusive means response in the unintended direction; inactive means score below 0.9.

The compounds below were run against Nuclear receptor subfamily 1 group I member 2 (Homo sapiens) (UniProt O75469) (assay: NVS_NR_hPXR: NovaScreen (NVS) Nuclear Receptor Binding Assay for human Pregnane X Receptor (PXR) (AID 2283365);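 further: a drop in FRET signal versus DMSO baseline means the compound binds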).
Sequence of Nuclear receptor subfamily 1 group I member 2 (Homo sapiens) (O75469 whole entry, looked up): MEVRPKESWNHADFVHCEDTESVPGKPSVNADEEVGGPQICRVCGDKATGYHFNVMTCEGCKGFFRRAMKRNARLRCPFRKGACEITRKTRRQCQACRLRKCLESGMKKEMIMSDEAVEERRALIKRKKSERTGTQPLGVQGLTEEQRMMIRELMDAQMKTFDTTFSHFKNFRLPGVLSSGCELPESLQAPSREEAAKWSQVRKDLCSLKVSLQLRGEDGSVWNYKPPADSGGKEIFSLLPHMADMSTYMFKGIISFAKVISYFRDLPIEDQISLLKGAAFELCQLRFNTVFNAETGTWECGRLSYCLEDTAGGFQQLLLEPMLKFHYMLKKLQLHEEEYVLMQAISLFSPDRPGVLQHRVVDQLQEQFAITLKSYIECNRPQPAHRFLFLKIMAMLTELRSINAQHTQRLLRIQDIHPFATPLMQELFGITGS
Outline: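 Human PXR protein, cell-free; compound added, incubated 2 h, TR-FRET read. Signal decrease vs DMSO = binding. Screened 25 uM duplicate, actives re-run as dilution series.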

Structure (SMILES)	outcome	AC50
Cc1ccc(S(=O)(=O)NCl)cc1	inactive	–
CCCCC(CC)COP(=O)(O)OCC(CC)CCCC (stereo not given)	inactive	–
O=C(OCCOCCOCCOC(=O)c1ccccc1)c1ccccc1	inactive	–
CC(CCl)OP(=O)(OC(C)CCl)OC(C)CCl (stereo not given)	–	4.35 µM (active)
COC(=O)C1CCC(C(=O)OC)CC1 (stereo not given)	inactive	–
O=S(=O)(O)c1ccc2ccccc2c1	inactive	–
CC(Cc1ccc(O)c(O)c1)C(C)Cc1ccc(O)c(O)c1 (stereo not given)	–	5.16 µM (active)
CCCCCCOC(=O)c1ccccc1O	inactive	–
CNC(=S)NC	inactive	–
CCN(Cc1cccc(S(=O)(=O)O)c1)c1ccc(C(=C2C=CC(=[N+](CC)Cc3cccc(S(=O)(=O)O)c3)C=C2)c2ccc(O)cc2S(=O)(=O)[O-])cc1	–	2.41 µM (active)
